# Hits are enriched below; roughly 2.2% of the tested compounds scored in any of these assays.
# uPA surface inh: blocks generation of uPA at the cell surface. cell surface uPA generation assay, qHTS. 330,000 compounds, 0.31% hits. Potency, µM (titrated, usually from 38.3 µM), for the others: top-dose activity change, negative = inhibition, hits mostly inhibitors; active means well fitted inhibition curve with a large enough effect; inconclusive means small, poorly fitted or top-dose-only effect; inactive means no such curve, though single readings can be large or run the other way; tested in mouse RAW 264.7 cells; further: potency means the concentration at half of the fitted maximal effect; on the % scale 0 is the no-effect control and ±100 the full control effect; nearly all actives have a fitted effect of over 55% in size
# HEK293 tox: cytotoxicity in counter-screen for GLP-1R inverse agonists; HEK293 cAMP-luciferase reporter cells, luminescence, 24 h; Potency, µM (highest dose often 38.3 µM), for the others: at the top dose activity change, negative = inhibition, hits mostly inhibitors; 410,000 compounds, 0.13% hits; AID 624418;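 further: loss of luciferase light is scored as toxicity; potency means the concentration at half of the fitted maximal effect; on the % scale 0 is the no-effect control and ±100 the full control effect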
#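 To flag toxic compounds, the library was rerun on cells for 24 hr at 37 deg C and 5% CO2. Viability-linked luminescence was captured 12 min after adding luciferase detection reagent.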
# CCT modulator: cytosolic chaperonin activity modulation. activity change, % (no concentration beside the values), hits read low. purified chaperonin ATPase assay, HTRF ADP detection, 30 min. AID 651819. 360,000 compounds, 0.3% hits; in the data active means activity change below about -30%; further: on the % scale 0 is the no-effect control and ±100 the full control effect
#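 ATPase activity: ADP formed was measured by HTRF Transcreener (665/615 nm ratio) after 30 min at 37 deg C with 10 uM ATP. Compounds screened at one 76 uM concentration against 40 or 20 nM TRiC in Tris pH 7.4/KCl/MgCl2/DTT buffer.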
# GLP1R ag: activates the human GLP-1 receptor; HEK293 GLP-1R CRE-luciferase, luminescence, 4-6 h; cells express a hypersensitive GLP-1R form; Potency, µM (top dose mostly 45.6 µM), for inactives: top-dose activation, usual class: activators; 380,000 compounds, 0.007% hits; P43220; further: potency means the concentration at half of the fitted maximal effect; % of control where 0% means no effect
# Target sequence (P43220 whole entry, looked up): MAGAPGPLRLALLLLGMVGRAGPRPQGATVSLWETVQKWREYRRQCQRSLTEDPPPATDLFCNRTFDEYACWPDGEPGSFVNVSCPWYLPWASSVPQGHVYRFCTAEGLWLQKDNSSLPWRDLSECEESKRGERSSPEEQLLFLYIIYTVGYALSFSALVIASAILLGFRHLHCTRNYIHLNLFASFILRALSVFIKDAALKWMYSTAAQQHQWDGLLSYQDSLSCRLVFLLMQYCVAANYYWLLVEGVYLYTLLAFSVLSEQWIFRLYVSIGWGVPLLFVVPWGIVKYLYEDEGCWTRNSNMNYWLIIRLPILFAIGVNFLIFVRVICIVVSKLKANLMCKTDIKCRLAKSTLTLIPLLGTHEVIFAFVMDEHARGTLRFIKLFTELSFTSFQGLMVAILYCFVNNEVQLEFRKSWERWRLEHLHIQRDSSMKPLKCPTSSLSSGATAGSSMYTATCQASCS
# GLP-1R inv ag: GLP-1 receptor (human) inverse agonism. HEK293 GLP-1R CRE-luciferase, luminescence, 24 h; GLP-1R form is constitutively active. Potency, µM (series often up to 38.3 µM), without a hit: at the highest dose activity change, negative = inhibition, actives largely listed as inhibitors. 410,000 compounds, 1.6% hits. AID 624417; further: potency means the concentration at half of the fitted maximal effect; on the % scale 0 is the no-effect control and ±100 the full control effect; nearly all actives have a fitted effect of over 55% in size
#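 qHTS in 1536-well format: reporter HEK293 cells expressing constitutive GLP-1R activity in DMEM + 10% Nu serum, 24 hr with compounds at 37 deg C, luminescence read after 12 min with detection reagent.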
# MmCpn inh: inhibitors of Methanococcus maripaludis chaperonin TRiC (MmCpn); 330,000 compounds, 0.031% hits; purified Mm-Cpn ATPase, ADP Transcreener TR-FRET; Potency, µM (titrated, usually from 76.9 µM), for the others: at the highest dose activity, negative = inhibition, actives largely listed as inhibitors; further: potency means the concentration at half of the fitted maximal effect; on the % scale 0 is the no-effect control and ±100 the full control effect; nearly all actives have a fitted effect of over 80% in size
#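 Purified archaeal Mm-CPN (25nM final) preincubated 10 min at 37degC with compound, then 10uM ATP for 30 min at 37degC; ADP measured by HTRF Transcreener TR-FRET; buffer 30 mM TRIS pH 7.4, 100mM KCl, 5mM MgCl2, 1mM DTT.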
# Starred values were filed as active, the others as inactive; ? = inconclusive; . = no result given. Unless noted, the call rests on the fitted dose curve; in most records, active means well fitted curve in the direction sought with a large enough effect; inconclusive means small, poorly fitted or top-dose-only effect, or another doubt; inactive means no such curve, though single readings can be large; an effect the other way counts as inactive or inconclusive.
SMILES,uPA surface inh,HEK293 tox,CCT modulator,GLP1R ag,GLP-1R inv ag,MmCpn inh
NC[C@@H]1O[C@@H](O[C@H]2[C@@H](O)[C@H](O[C@@H]3[C@@H](O)[C@@H](N)C[C@H](N)[C@H]3O[C@H]3O[C@H](CN)[C@@H](O)[C@@H](O)[C@H]3N)O[C@H]2CO)[C@H](N)[C@@H](O)[C@@H]1O,.,.,.,-2%,.,.
O=c1c(-c2ccc(Cl)cc2)coc2c(CN3CCOCC3)c(O)ccc12,-6%,14%,-1,-7%,0%,2%
O=C(Nc1cc(C(F)(F)F)ccc1Cl)c1ccc(NC(=O)C(F)(F)F)cc1,-5%,-1%,3,24%,?,1%
Cc1ccc2c(CC(=O)Nc3ccc(S(=O)(=O)N4CCCCC4C)cc3)coc2c1 (stereo not drawn),.,-6%,.,.,11µM*,.
CCOC(=O)c1c(C)[nH]c(C)c1C(=O)CSc1nc2ccccc2c(=O)n1-c1ccc(CC)cc1,1%,-12%,1,9%,10µM*,0%
CCCCNc1c(-c2ccc(-c3ccc(OC)cc3)c(OC)c2)nc2ccccn12,13µM*,-9%,1,-10%,?,-4%
CCc1ccccc1NC(c1nnc(-c2cccc(F)c2)o1)c1ccc(F)cc1Cl (stereo not drawn),.,-1%,.,.,11µM*,.
CC(=O)Nc1cccc(NC(=O)c2cccc(-c3ccc(O)cc3)c2)c1,-6%,3%,-70*,7%,?,4%
O=C(N/N=C/c1ccc2c(c1)OCO2)c1ccc2c(c1)OCO2,2%,-12%,0,2%,-16%,-6%
CCCCCC(=O)N1C[C@H](n2cc(-c3ccc(F)cc3)nn2)[C@@H](O)C[C@@H]1c1ccc(Cl)cc1,.,?,-3,-4%,10µM*,.
Cc1ccc(-n2nnnc2SCC(=O)Nc2cc(C)on2)c(C)c1,1%,?,-1,0%,9%,0%
COc1ccc(C(=O)c2c(C)c3ccccc3n2CC(O)CNC(C)C)cc1 (stereo not drawn),?,8.9µM*,-1,-2%,2.2µM*,1%
CCn1c(=O)c2cc(C(=O)N(CC(C)C)CC(C)C)sc2c2ccccc21,.,9%,.,0%,4%,.
COc1cc(OC)cc(C(=O)NNC(=O)c2ccccn2)c1,3%,?,2,7%,?,1%
CC(C)(C)OC(=O)N1CCC(c2c(C(=O)NCC3CCN(C4CCCC4)C3)cnn2-c2cccc(Cl)c2)CC1 (stereo not drawn),-8%,?,-1,4%,13µM*,2%
Cn1cnc(S(=O)(=O)N2CCCC(C(=O)NCc3ccccc3)C2)c1 (stereo not drawn),.,11%,.,.,0%,.
CN(C)c1ccc(N=Nc2ccccc2Br)cc1,?,?,-3,-4%,?,-1%
Cc1noc(C)c1C(=O)OCC(=O)c1c[nH]c2ccccc12,2%,-16%,-5,11%,5%,0%
CN(c1ccccc1)S(=O)(=O)c1ccc(NC(=O)c2ccccc2)cc1,4%,0%,-1,1%,10µM*,-2%
CCN(CC)S(=O)(=O)c1ccc(Cl)c(NC(=S)NC(=O)C2CCCC2)c1,?,?,-2,10%,?,0%
COc1ccc(-c2n(CC(=O)OC3CC(C)CCC3C(C)C)c3ccccc3[n+]2C)cc1 (stereo not drawn),-12%,?,2,-1%,7.1µM*,2%
CN1CCN(C(CNS(=O)(=O)c2ccc(Br)cc2)c2ccc3c(c2)OCO3)CC1 (stereo not drawn),2%,16%,1,9%,10µM*,-1%
Cc1ccc(CN2CC(C(=O)Nc3ccc(C)c(S(=O)(=O)N4CCCCC4)c3)CC2=O)cc1 (stereo not drawn),-14%,1%,-41*,-37%,?,.
O=C(N/N=C/c1cccc2ccccc12)c1ccncc1,4%,-15%,-3,-6%,17%,-3%
CCOC(=O)c1cccc(Nc2c3c(nc4ccccc24)CCC3)c1,.,10µM*,.,.,?,.
COc1ccc(-n2ncc3c2ncn2nc(-c4ccc(Cl)cc4Cl)nc32)cc1,.,-5%,.,.,12%,.
Cc1ccc(SC[C@H](C)CN2CC[C@H](C)CCC2=O)cc1,0%,1%,2,3%,?,0%
